Source: PubChem BioAssay (NCI)
This is part of a sample that, as a whole, favours compounds with a hit. Of some 79,000 tested, about 15% had one in any assay. A number with no mark means an inactive call. Active and inactive are the calls of the source. Rule as the data show it: active = growth inhibition above about 70%; inactive = the rest.

Assay: NCI Yeast Anticancer Drug Screen. Data for the bub3 strain (AID 167)
Conditions: S. cerevisiae bub3 mutant strain, at 50.0 µM, stronger effect = higher value
Protocol: Growth inhibition of yeast strains with defined genetic alterations is measured as a screen for potential anti-cancer activity. Selected strains with alterations in DNA damage repair or cell cycle control were exposed to compounds and growth inhibition was measured relative to vehicle treated controls. The strain used in this assay is bub3
With `c1ccc(-c2c[s+]cc(-c3ccccc3)c2)cc1` the growth inhibition was 78.2% (active).
Work on `CC(=O)Nc1ccc(S(=O)(=O)Nc2c(-c3ccccc3)[nH]c(C)c2C(C)=O)cc1` yielded a growth inhibition of 1.65%.
`Cc1cc(C)[n+]([O-])c(C)c1` gave a growth inhibition of -19.4%.
`COC(=O)Nc1cccc(NC(=O)C(=O)O)c1` showed a growth inhibition of -4.7%.
With `Cc1ccc(C2=NO[C@@H]3C(=O)N(c4ccc(Cc5ccc(N6C(=O)[C@H]7C(c8ccc(C)cc8)=NO[C@H]7C6=O)cc5)cc4)C(=O)[C@H]23)cc1` the growth inhibition was 31.1%.
In the case of `CN(C)CCN1C(=O)c2c(c3cccn3c3c2cnn3-c2ccccc2)C1=O`, the growth inhibition is reported as 4.9%.
`CC(=O)OCC1OC(Sc2cccc3ccccc23)C(OC(C)=O)C(OC(C)=O)C1OC(C)=O` (stereo not given) gave a growth inhibition of 0%.
`O=[N+]([O-])/C(Cl)=C(/C(Cl)=C(Cl)Cl)N1CCOCC1` gave a growth inhibition of 23.9%.
Work on `CCCCNCCCC(C(=O)O)c1ccccc1` (stereo not given) yielded a growth inhibition of -35.2%.
In the case of `CC(O)C(O)C(O)C(O)C#N` (stereo not given), the growth inhibition is reported as 0.15%.
For `CCN(CC)CCNc1ccc2ncn3c4c(OC)cccc4c(=O)c1c23`, the growth inhibition was -46.8%.
`CCOC(=O)c1c(Br)c(-c2ccc(OC)cc2)c(Br)n1C` showed a growth inhibition of -39%.
Work on `COC(c1ccccc1)(c1ccccc1)c1cc(NS(=O)(=O)c2ccccc2)ccc1NS(=O)(=O)c1ccccc1` yielded a growth inhibition of -4.7%.
`CCC1(C#N)N=C(c2ccccc2)c2ccccc2N1C(=O)OC` (stereo not given) gave a growth inhibition of -35.5%.
`C/C(=N\NC(=O)c1ccccc1O)c1cccc(/C(C)=N/NC(=O)c2ccccc2O)n1.O=S(=O)([O-])[O-].[Fe+2]` gave a growth inhibition of 0.65%.
`COC(=O)C1CCC(=O)N1CN(C(C)=O)c1ccccc1` (stereo not given) gave a growth inhibition of -5.8%.
Work on `N#Cc1ncn(CCO)c1N` yielded a growth inhibition of -3.95%.
Compound `CC1CCC(O)CC1C` (stereo not given) has a growth inhibition of -33.6%.
`CC(C)CN(CC(C)C)C(=O)c1ccc([N+](=O)[O-])cc1` showed a growth inhibition of 38.1%.
`CCN(CC)c1ccc(NCC(O)c2cc(Cl)ccc2OC)cc1` (stereo not given) showed a growth inhibition of -6.3%.
Compound `Nc1ccccc1CO` has a growth inhibition of -4.65%.
`O=C(CP(c1ccccc1)c1ccccc1)c1cccc(C(=O)CP(c2ccccc2)c2ccccc2)c1` showed a growth inhibition of -14.3%.
For `CC[C@@H]1CN(C)[C@H]2Cc3c([nH]c4ccccc34)C(=O)C[C@H]1C2C(=O)OC` (stereo not given in full), the growth inhibition was -26.2%.
`CN(C)Cc1cc(N=Nc2c(Cl)cccc2Cl)ccc1O` showed a growth inhibition of 28%.
With `CNC(=O)OCc1c(COC(=O)NC)c(-c2ccc(C(C)(C)C)cc2)n(C)c1C` the growth inhibition was 15.8%.
Work on `COc1cc(C2C3=C(COC3=O)Oc3cc4c(cc32)OCO4)ccc1OC(C)=O` (stereo not given) yielded a growth inhibition of -4.35%.
With `COc1ccc(C=Nc2ccc(O)cc2)cc1` the growth inhibition was -22.6%.
Compound `Nc1ccc(S(=O)(=O)N/N=C/c2ccccc2)cc1` has a growth inhibition of -34%.
`NS(=O)(=O)c1ccc(NC(NC(=O)C(C(F)(F)F)C(F)(F)F)(C(F)(F)F)C(F)(F)F)cc1` showed a growth inhibition of 5.15%.
For `Cc1ncc2c(n1)CCC1=C2OS(=O)(=O)CC1N(C)C` (stereo not given), the growth inhibition was -10.1%.
In the case of `CCCNS(C)(=O)=O`, the growth inhibition is reported as 11.1%.
With `O=C(O)/C=C\c1cccc([N+](=O)[O-])c1` the growth inhibition was 27.6%.
For `CCNc1ncc2nc(CC(=O)OC)c(=O)n(CC)c2n1`, the growth inhibition was 10.5%.
`O=[N+]([O-])c1ccc(NC(CO)C(O)C(O)C(O)CO)c([N+](=O)[O-])c1` (stereo not given) showed a growth inhibition of 3.2%.
With `COC(=O)c1ccc(C)[nH]1` the growth inhibition was 6.4%.
`NC1=NN(c2c(Cl)cc(Cl)cc2Cl)C(=O)C1` gave a growth inhibition of 33%.
For `CC(C)(C)C1CCC2c3c([nH]c4ncccc34)C3C(=O)N(c4ccccc4)C(=O)C3C2C1` (stereo not given), the growth inhibition was -32.6%.
Work on `CCCC(=O)OCC(C)(C)COC(=O)CCC` yielded a growth inhibition of 16%.
`Cc1cc(C(=O)O)c(C#N)c(=O)n1C` showed a growth inhibition of -12%.
`N/C(=N\N=C\c1ccccn1)NO` gave a growth inhibition of -6.15%.
